Assay results: PubChem BioAssay (Tox21)
Records with an inconclusive call do not appear. Unmarked numbers belong to inactive results. The call rests on the fitted dose curve; in most records, active means well fitted inhibition curve with a large enough effect in the repeat runs; inconclusive means weak or mixed curves; inactive means no such curve, though single readings can be large or run the other way.

Experiment: qHTS assay to identify small molecule antagonists of the estrogen related receptor (ERR) signaling pathway (AID 1224819; further: nearly all actives have a fitted effect of over 50% in size)
Conditions: ERR reporter cell line, luciferase inhibition; series mostly up to 46.1 µM; activity change, negative = inhibition: at the top concentration
From the text: National Center for Advancing Translational Sciences [NCATS]
NIH Chemical Genomics Center [NCGC]
U.S. Environmental Protection Agency [EPA]
National Institutes of Environmental Health Sciences [NIEHS]
National Toxicology Program [NTP]
U.S. Food and Drug Administration [FDA]
Estrogen related receptors (ERRs), the first orphan nuclear receptors discovered, play an important role in the control of cellular energy metabolism. ERRs are required for high-energy production in response to the environmental challenges. ERR-alpha was also identified as an adverse marker for breast cancer progression; ERR-alpha-positive tumors have a poor prognosis. To screen and to identify environmental compounds that perturb the ERR signaling pathways could provide valuable information for potential therapeutic or preventive measures in the treatment of metabolic disease. For identifying ERR antagonists, ERR cell line (provided by NTP) has been used to screen LOPAC library.
Tox21 Assay Protocol Summary:
The ERR cells were dispensed at 2,000 cells/5 ul/well in 1536-well white plates using a Multidrop dispenser. After the assay plates were incubated at a 37 C/5% CO2 incubator for 6 hours, 23 nL of compounds dissolved in DMSO, positive and negative controls or DMSO only was transferred to the assay plate by a pin tool. The plates were incubated at 37 C for 18 hours. 4 ul/well of One-Glo reagent was added into the assay plates using a Flying Reagent Dispenser. After 30 min incubation at room temperature, the luminescence intensity in the plates was measured using a ViewLux plate reader.
On the % scale 0 is the no-effect control and ±100 the full control effect.

SMILES | activity change, negative = inhibition
CC(C[N+](C)(C)C)OC(N)=O (configuration not stated) | 19%
CCn1nc(C(=O)O)c(=O)c2cc3c(cc21)OCO3 | 5.02%
CC(C)(c1ccc(O)cc1)c1ccc(O)cc1 | -24.6% [at 92.2 µM]
Brc1c(NC2=NCCN2)ccc2nccnc12 | 12.8%
C[C@H](NC(CCc1ccccc1)C(=O)O)C(=O)N1CCC[C@H]1C(=O)O (some centres not stated) | 4.56%
C[C@](N)(Cc1ccc(O)cc1)C(=O)O | 6.3%
CCO/C([O-])=N/c1c[n+](N2CCOCC2)no1 | 15.2%
Cc1ccc(=O)n(-c2ccccc2)c1 | 6.49%
COCCc1ccc(OCC(O)CNC(C)C)cc1 (configuration not stated) | 17.3%
Nc1c2c(nc3ccccc13)CCCC2O (configuration not stated) | 7.13%
COC(=O)[C@@H](N)Cc1ccc(O)c(O)c1 | 9.54%
CN(C)CCCN1c2ccccc2CCc2ccc(Cl)cc21 | -8.92%
COC(=O)c1c(Cl)c(Cl)c(C(=O)OC)c(Cl)c1Cl | 21.7% [at 92.2 µM]
Cc1cccc(C)c1NC(=O)C(C)N (configuration not stated) | 2.7%
COC(=O)C1=C(C)NC(C)=C(C(=O)OC)C1c1ccccc1[N+](=O)[O-] | -13.5%
O=C(O)CN(CCOCCOCCN(CC(=O)O)CC(=O)O)CC(=O)O | 7.81%
CCn1ccnc1CC1COc2ccccc2O1 (configuration not stated) | 2.6%
